Hits are enriched below; roughly 11% of the tested compounds scored in any of these assays.
G9a inh – inhibitors of human histone lysine methyltransferase G9a | AID 504332 | G9a H3K9 monomethylation, AlphaScreen, 2 h | Potency, µM (series often up to 102 µM), inactives show top-dose activity, negative = inhibition, usual class: inhibitors | Q96KQ7 | 350,000 compounds, 8.8% hits; further: potency means the concentration at half of the fitted maximal effect; on the % scale 0 is the no-effect control and ±100 the full control effect; nearly all actives have a fitted effect of over 75% in size
Target sequence (Q96KQ7 913-1193 limits assumed): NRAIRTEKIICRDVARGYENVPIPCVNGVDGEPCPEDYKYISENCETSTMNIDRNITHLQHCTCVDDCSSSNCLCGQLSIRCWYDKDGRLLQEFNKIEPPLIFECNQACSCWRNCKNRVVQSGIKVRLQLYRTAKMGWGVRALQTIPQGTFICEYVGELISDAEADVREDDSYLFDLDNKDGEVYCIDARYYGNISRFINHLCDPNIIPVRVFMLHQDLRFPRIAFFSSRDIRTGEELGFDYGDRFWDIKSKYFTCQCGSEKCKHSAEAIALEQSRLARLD
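Readings reflect AlphaScreen signal from monomethyl-H3K9 antibody detection. HMT at 20 nM; substrate b-H3K9 500 nM; cofactor SAM 20 uM; 2 h RT reaction; compounds tested as titrations in qHTS with 15 min preincubation.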
L3MBTL1 block – inhibitors of human L3MBTL1; AID 485360; AlphaScreen L3MBTL1–H3K9me1 peptide binding; 230,000 compounds, 0.66% hits; Potency, µM (highest dose often 57.1 µM), for inactives: at the top dose activity, negative = inhibition, usual class: inhibitors; Q9Y468; further: potency means the concentration at half of the fitted maximal effect; on the % scale 0 is the no-effect control and ±100 the full control effect; nearly all actives have a fitted effect of over 60% in size
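L3MBTL1 50 nM + b-AHA-H3(1-15)K9me1 75 nM, 30 min RT; compound added, 30 min RT; streptavidin donor/Ni-chelate acceptor beads 10 ug/mL each final, 30 min RT dark; AlphaScreen read.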
JMJD2A Tudor inh – blocks the human JMJD2A Tudor domain. O75164. AlphaScreen JMJD2A-Tudor / H3K4me3 peptide binding. Potency, µM (titrated, usually from 114 µM), for inactives: at the highest dose activity change, negative = inhibition, most hits filed as inhibitors. 390,000 compounds, 4.4% hits. AID 504339; further: potency means the concentration at half of the fitted maximal effect; on the % scale 0 is the no-effect control and ±100 the full control effect; nearly all actives have a fitted effect of over 50% in size
HP1b binding inh – HP1-beta chromodomain-methylated histone interaction inhibition; P83916; AlphaScreen HP1-beta / biotin-H3K9me3 peptide binding; Potency, µM (doses to about 114 µM), without a hit: at the highest dose activity change, negative = inhibition, actives largely listed as inhibitors; 390,000 compounds, 0.56% hits; AID 540317; further: potency means the concentration at half of the fitted maximal effect; nearly all actives have a fitted effect of over 70% in size
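AlphaScreen: HP1-beta (50 nM) preformed 30 min with biotin-H3(1-18)K9me3 peptide (50 nM) in PBS pH 7.4, 0.01% Tween-20. Compound added for 30 min at RT, then streptavidin donor/nickel chelate acceptor beads (10 ug/mL) for 30 min.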
BAZ2B inh – inhibitors of human BAZ2B bromodomain. AID 504333. Q9UIF8. Potency, µM (doses to about 114 µM), for inactives: top-dose activity change, negative = inhibition, hits mostly inhibitors. AlphaScreen BAZ2B-H3K14Ac peptide displacement. 360,000 compounds, 4.4% hits; further: potency means the concentration at half of the fitted maximal effect; on the % scale 0 is the no-effect control and ±100 the full control effect; nearly all actives have a fitted effect of over 60% in size
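Compounds, titrated to a top concentration of 110 uM, were incubated 30 min at room temperature with preformed BAZ2B/acetyl-K14 H3 peptide complex (50 nM each). Proximity signal was measured by AlphaScreen after 20 min with beads.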
PI5P4Ka inh – blocks human PI5P4K alpha kinase activity. PI5P4Kalpha enzyme, ADP-Glo luminescence, 60 min; stronger effect = lower value. max response, %. 330,000 compounds, 1.2% hits. AID 652105; active means max response of -50% or lower; inconclusive means between -30% and -50%; inactive means -30% or higher; further: value at the top dose of about 77 µM; on the % scale 0 is the no-effect control and ±100 the full control effect
Target sequence (P48426 whole entry, looked up): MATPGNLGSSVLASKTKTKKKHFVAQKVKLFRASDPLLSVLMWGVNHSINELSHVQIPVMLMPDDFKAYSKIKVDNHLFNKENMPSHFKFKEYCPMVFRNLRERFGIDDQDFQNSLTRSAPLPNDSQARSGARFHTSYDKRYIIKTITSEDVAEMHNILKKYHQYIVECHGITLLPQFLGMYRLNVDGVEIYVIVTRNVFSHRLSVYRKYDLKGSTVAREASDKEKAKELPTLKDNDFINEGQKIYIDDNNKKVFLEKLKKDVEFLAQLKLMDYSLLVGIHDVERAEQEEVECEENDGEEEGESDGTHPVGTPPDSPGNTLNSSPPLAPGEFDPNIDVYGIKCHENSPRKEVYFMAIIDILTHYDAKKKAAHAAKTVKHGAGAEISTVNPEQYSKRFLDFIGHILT
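Single end-point luminescence (ADP-Glo) quantified ADP from PI5P4Kalpha turnover; ATP 5 microM final, 1 h at RT, 0.1% CHAPS and 0.28 mM EGTA in HEPES pH 7.4.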
* hit, by the source's call; ? = inconclusive; . = no result shown; ! = not confirmed by another sample; [ ] = dose if it differs, or a comment. Unless noted, the call rests on the fitted dose curve; in most records, active means well fitted inhibition curve with a large enough effect; inconclusive means small, poorly fitted or top-dose-only effect; inactive means no such curve, though single readings can be large or run the other way.

SMILES	G9a inh	L3MBTL1 block	JMJD2A Tudor inh	HP1b binding inh	BAZ2B inh	PI5P4Ka inh
CN1CCN(S(=O)(=O)c2cccc(C(=O)Nc3cc(C(F)(F)F)ccc3N3CCCC3)c2)CC1	50µM*	-4%	-13%	28%	2%	18
CC1=NN(c2cc(Cl)c(S(=O)(=O)O)cc2Cl)C(=O)C1	.	.	89µM*	14%[57 µM]	.	1
Cc1ccc(S(=O)(=O)N2CCOCC2)cc1C(=O)N1CC(C)CC(C)C1 (stereo not drawn)	.	-2%	-8%	10%[57 µM]	.	3
COC(=O)c1cc(Nc2nc3ccccc3nc2NS(=O)(=O)c2ccc(C)cc2)ccc1Cl	7%[59 µM]	.	-2%	59%	4%	.
Cc1nc2c(O)cccc2cc1CO	10µM*	-8%	4.5µM*	6%	-37%	2
O=C(CCC(=O)Nc1ccccc1)NNS(=O)(=O)c1ccc(Cl)cc1	6.3µM*	.	?	28%	-19%	-19
CC(=O)c1ccc(OCC(O)CN2CCN(S(=O)(=O)c3c(C)c(C)cc(C)c3C)CC2)cc1 (stereo not drawn)	50µM*	.	-34%	7%	-19%	5
O=C(CSc1nc2ccccc2nc1Cc1ccc(Cl)cc1)NCCc1ccccc1	-9%[59 µM]	.	-14%	5%[57 µM]	-6%	.
CNC(=S)N/N=C/c1c2ccccc2c(Cl)c2ccccc12	18µM*	.	-7%	14%	-19%	-10
COc1ccc(C2=C(N3CCN(c4cccc(C)c4C)CC3)c3ccccc3C2=O)cc1	3.2µM*	.	5µM*	?	2.2µM*	.
O=C1c2ccccc2CCC1CNCCc1ccc(O)cc1 (stereo not drawn)	7.9µM*	.	.	.	.	.
O=C(c1c(F)cccc1Cl)N(Cc1ccco1)C1CCS(=O)(=O)C1 (stereo not drawn)	.	.	.	.	.	1
CCc1cccc(CC)c1NC(=O)Cn1nnc2sc(-c3ccccc3)cc2c1=O	10%[59 µM]	.	-14%	26%	-4%	.
Cc1cc2nc3c(=O)n(C)c(=O)n(C)c3nc2cc1N=CN(C)C	16µM*	.	-12%	16%	3%	.
CCn1c2ccccc2c2cc(CNCCCN3CCOCC3)ccc21	?	.	-9%	36%	-26%	0
CCn1c(SCC(=O)N2CCC(C)CC2)nnc1-c1ccccc1O	-27%[59 µM]	.	10%	45%	4%	.
CSc1cccc(NC(=O)CCCOc2ccc(Cl)cc2Cl)c1	26%	32%	30%	92%	17%	26
O=C(CSc1ncccc1-c1nc2ccccc2[nH]1)N1CCN(c2ccccc2F)CC1	-45%	-20%	-28%	24%	-8%	.
CCCCc1ccc(NC(=O)CSc2nc3ccccc3nc2N2CCCCC2)cc1	22%[59 µM]	.	19%	68%	6%	.
COc1ccc(OC)c(CN2CCCCCC2)c1	45µM*	0%	14µM*	?	79µM*	-1
Cc1cc(O)ccc1Nc1nc(-c2cccs2)cs1	45µM*	-14%	?	-16%	?	-2
COCCCNC(=S)Nc1cccc(S(=O)(=O)NC2=NCCC2)c1	0%	12%	-11%	33%	1%	4
Cc1ccccc1C(=O)NCCCNC(=O)c1ccccn1	50µM*	.	-6%	24%	-28%	1
CC(C)NCC(=O)Nc1c2c(nc3ccccc13)CCC2	18µM*	0%	22µM*	-1%	50µM*	-1
Cn1c(=O)c2ccccc2n2c(=S)[nH]nc12	6.3µM*	.	3.2µM*	79µM*	-9%	-15
SMILES	G9a inh	L3MBTL1 block	JMJD2A Tudor inh	HP1b binding inh	BAZ2B inh	PI5P4Ka inh
CCCCN1C(=O)C(O)=C(C(C)=O)C1c1ccccc1 (stereo not drawn)	50µM*	.	-27%	7%	?	-7
O=C(Nc1c(C(=O)N2CCN(c3ccccc3F)CC2)oc2ccccc12)c1ccc(Br)o1	-46%[59 µM]	.	-28%	-16%	-15%	.
O=C(O)c1ccc(COc2ccccc2/C=C2\NC(=O)N(Cc3ccccc3)C2=O)cc1	?	4%	25µM*	?	-28%	-17
CCOc1ccccc1C(=O)Nc1c(NC)c2ccccc2oc1=O	2%[59 µM]	.	6%	42%	0%	.
Cc1n[nH]c(=O)c2c(NC(=O)CSc3c(Cl)cccc3Cl)oc(C)c12	13µM*	-2%	-11%	20%	11%	-26
CCSCCNC(=O)c1cc(-n2cnnc2)ccc1Cl	2.5µM*	-10%	-7%	36%	1%	-13
O=C(Nc1ccccc1F)Nc1ccccc1F	9%	6%	11%	51%	0%	0
CO/N=C/C=C1/N(C)c2ccccc2C1(C)C	50µM*	-21%	-13%	16%	?	14
COc1ccc(N2CCC(CNC(=S)Nc3cccc(OC)c3)C2)cc1 (stereo not drawn)	?	-27%	.	.	16µM*	.
OCCN(CCCn1c(C(F)(F)F)nc2ccccc21)c1nc(CN2CCCCC2)cs1	-10%	-8%	-13%	40%	-10%	1
CS(=O)(=O)N1CCC2(CC1)CN(Cc1ccc(C#N)cc1)C2	9%[12.7 µM]	.	.	.	.	.
O=NN(CCCl)C(=O)NC1CCCCC1	-37%[12.7 µM]	.	.	.	.	.
CCCS(=O)(=O)N1CC(=O)N(c2cccc(Cl)c2C)C(C)(C(=O)NC2CCCC2)C1 (stereo not drawn)	10%[59 µM]	.	-16%	-2%	4%	.
CC(C)(C)C(=O)/C(C#N)=C/c1cccs1	2%	.	-16%	-5%	-27%	10
O=C(NCCc1csc(-c2cccc(F)c2)n1)C(=O)Nc1cc(F)ccc1F	4%[59 µM]	.	-13%	8%[57 µM]	-5%	.
O=C(Cn1ncn2c(cc3ccccc32)c1=O)NCc1ccc(F)cc1	-1%[59 µM]	.	-3%	38%	1%	.
Cc1c(C(=O)NCCc2ccc(Cl)cc2)sc2nc3n(c(=O)c12)CCCC3	?	.	-33%	53%	40µM*	.
O=S(=O)(c1ccc2ccccc2c1)N1CCN(Cc2ccccn2)CC1	?	-35%	3.2µM*	-9%	79µM*	-2
Cc1ccccc1NS(=O)(=O)c1nnc(NC(=O)c2ccc(Br)cc2)s1	21%	.	-16%	38%	-21%	6
CN(C)CCCN(C(=O)c1ccc(S(=O)(=O)N(C)C2CCCCC2)cc1)c1nc2ccc(Br)cc2s1	.	.	35µM*	-13%	?	0
O=C(Nc1ccc(N2CCOCC2)c(F)c1)c1cccs1	.	.	-19%	28%	-3%	7
CNc1nc(-c2ccccc2)[n+](-c2ccc(C)cc2)s1	1.4µM*	-5%	20µM*	11µM*	7.9µM*	-99*

Assay outcomes: PubChem BioAssay, National Center for Advancing Translational Sciences (NCATS)
